{"source": "PubChem BioAssay (Tox21)", "note": "Values joined by “and” are separate entries in the source; they are usually repeats but may differ in a detail not shown here. Identical values can stand only once. Results filed as inconclusive are left out. A number with no mark means an inactive call. Active and inactive are the calls of the source. Calls come from the whole dose curve; as a rule, active = well fitted cell-killing curve with a large enough effect in the repeat runs; inconclusive = weak or mixed curves, or effect the other way; inactive = no such curve, though single readings can be large or run the other way. % is set by controls: 0 for no effect and ±100 for the full control effect; potency is the fitted concentration of half-maximal effect.", "data": [{"assay": "qHTS assay for small molecule activators of the heat shock response signaling pathway - cell viability counter screen (AID 743209); note: nearly all actives have a fitted effect of over 50% in size", "settings": "HSE-bla HeLa viability, CellTiter-Glo luminescence, 5 h; series mostly up to 62.6 µM; activity change, negative = cytotoxicity: at the top concentration", "excerpt": "U.S. Tox21 Program National Center for Advancing Translational Sciences [NCATS] NIH Chemical Genomics Center [NCGC] U.S. Environmental Protection Agency [EPA] National Institutes of Environmental Health Sciences [NIEHS] National Toxicology Program [NTP] U.S. Food and Drug Administration [FDA] Tox21 Assay Overview: Various chemicals, environmental and physiological stress conditions may lead to the activation of heat shock response/ unfolded protein response (HSR/UPR). There are three heat shock transcription factors (HSFs) (HSF-1, -2, and -4) mediating transcriptional regulation of the human HSR. To identify the compounds that activate HSR signaling, HSE-bla HeLa cell line (Invitrogen, Carlsbad, CA, USA) containing a beta-lactamase reporter gene under the control of the heat shock response elements was used to screen Tox21 10K compound library. The cytotoxicity of the Tox21 compound library against the HSE-bla HeLa cell line was tested in parallel by measuring the cell viability using CellTiter-Glo assay (Promega, Madison, WI) in the same wells.\nTox21 Assay Protocol Summary: The CellSensor HSE-bla HeLa cells (Invitrogen, Carlsbad, CA, USA) were dispensed at 1500 cells/6uL/well into 1536-well black wall/clear bottom plates using a Multidrop combi (Thermo Fisher Scientific, Waltham, MA) dispenser. After the assay plates were incubated at 37 C and 5% CO2 overnight, 23 nL of compounds dissolved in DMSO, positive controls or DMSO only was transferred to the assay plate by a Pintool station (Kalypsys, San Diego, CA). The plates were incubated at 37 C for 5 h. After 1 uL of LiveBLAzerTM B/G FRET substrate was added using a Flying Reagent Dispenser (FRD, Beckman Coulter, Indianapolis, IN, USA), the plates were incubated at room temperature for 2.5 h, and fluorescence intensity was measured by an Envision plate reader (PerkinElmer, Shelton, CT). For cell viability readout that measures cytotoxicity, 3 ul/well of CellTiter-Glo reagent was added into the assay plates using a FRD. After 30 min incubation at room temperature, the luminescence intensity in the plates was measured using a ViewLux (PerkinElmer) plate reader.", "values": [{"compound": "C[C@]12C=CC3=C4CCC(=O)C=C4CC[C@H]3[C@@H]1CC[C@@H]2O", "activity change, negative = cytotoxicity": "-28.9%"}, {"compound": "FC(F)OC(F)(F)C(F)Cl", "note": "(stereo not given)", "activity change, negative = cytotoxicity": "-21.1%"}, {"compound": "C=CCc1ccccc1O", "activity change, negative = cytotoxicity": "2.12%"}, {"compound": "Clc1ccccc1", "activity change, negative = cytotoxicity": "-4.45%"}, {"compound": "C[C@H]1O[C@H](OC2[C@@H](O)[C@@H](O)C(O)[C@H](O)[C@H]2O)[C@@H](N)C[C@@H]1N=C(N)C(=O)O", "note": "(stereo not given in full)", "activity change, negative = cytotoxicity": "-0.875%"}, {"compound": "CCOP(=O)(SC(C)CC)N1CCSC1=O", "note": "(stereo not given)", "activity change, negative = cytotoxicity": "-0.774%"}, {"compound": "COc1ccc(C(O)(c2cncnc2)C2CC2)cc1", "note": "(stereo not given)", "activity change, negative = cytotoxicity": "-0.445%"}, {"compound": "CCCCCCCCn1sccc1=O", "Potency": "inactive"}, {"compound": "CCOc1cccc(C2(N3CCN(c4ccccc4)CC3)CCC(C)CC2)c1", "note": "(stereo not given)", "activity change, negative = cytotoxicity": "-1.89%"}, {"compound": "Cc1cnc(C2=NC(C)(C(C)C)C(=O)N2)c(C(=O)O)c1", "note": "(stereo not given)", "activity change, negative = cytotoxicity": "2.43%"}, {"compound": "COP(=O)(OC)OC(Br)C(Cl)(Cl)Br", "note": "(stereo not given)", "activity change, negative = cytotoxicity": "26.7%"}, {"compound": "CCCCCCCCP(=O)(O)O", "activity change, negative = cytotoxicity": "1.65%"}, {"compound": "CCCSP(=S)(OCC)Oc1ccc(SC)cc1", "note": "(stereo not given)", "activity change, negative = cytotoxicity": "-3.89%"}, {"compound": "COc1ccccc1N1CCNCC1", "activity change, negative = cytotoxicity": "19.8%"}, {"compound": "CCCCCCCCCCCCN(C)C", "activity change, negative = cytotoxicity": "-3.68%"}, {"compound": "CC(Cc1ccccc1)NCc1ccccc1Cl", "note": "(stereo not given)", "activity change, negative = cytotoxicity": "-3.67%"}, {"compound": "CC(Oc1cc(Cl)c(Cl)cc1Cl)C(=O)O", "note": "(stereo not given)", "activity change, negative = cytotoxicity": "5%"}, {"compound": "O=C(O)COc1cc(Cl)c(Cl)cc1Cl", "Potency": "inactive"}, {"compound": "CC(C)(C)CC(C)(C)c1ccc(O)cc1", "Potency": "54.9 µM (active) and 29.8 µM (active)"}, {"compound": "CCCCC1C(=O)NC(=O)N(C2CCCCC2)C1=O", "note": "(stereo not given)", "activity change, negative = cytotoxicity": "0.761%"}, {"compound": "CN(C)c1ccc(N=O)cc1", "Potency": "3.9 µM (active) and 5.49 µM (active)"}, {"compound": "CCCCOC(=O)CCC(=O)OCCCC", "activity change, negative = cytotoxicity": "-0.457%"}, {"compound": "CCCCCl", "activity change, negative = cytotoxicity": "-4.6% [at 81.1 µM]"}, {"compound": "CCCCC#N", "activity change, negative = cytotoxicity": "-12.5%"}, {"compound": "O=C1NC(=O)C(=O)C(=O)N1", "activity change, negative = cytotoxicity": "4.16% [at 81.1 µM]"}, {"compound": "CCCCCCCCCCCC[N+](C)(C)CCOc1ccccc1", "Potency": "34.7 µM (active)"}, {"compound": "CC(C)c1ccc(NC(=O)N(C)C)cc1", "activity change, negative = cytotoxicity": "0.515%"}, {"compound": "CC(C)CCON=O", "activity change, negative = cytotoxicity": "2.82%"}, {"compound": "C=CCOC(=O)C(C)(C)OC(=O)c1cc(-n2c(=O)cc(C(F)(F)F)n(C)c2=O)ccc1Cl", "activity change, negative = cytotoxicity": "-2.7%"}, {"compound": "CC(=O)NNc1ccccc1", "activity change, negative = cytotoxicity": "3.56%"}, {"compound": "CCC1(CC)C(=O)NC(=O)NC1=O", "activity change, negative = cytotoxicity": "-1.11%"}, {"compound": "C=C(Cl)Cl", "activity change, negative = cytotoxicity": "2.96% [at 81.1 µM]"}, {"compound": "C[N+](C)(C)CCOC(=O)C(O)(c1ccccc1)c1ccccc1", "activity change, negative = cytotoxicity": "-15%"}, {"compound": "CC(C)(C)N(NC(=O)c1ccc(Cl)cc1)C(=O)c1ccccc1", "activity change, negative = cytotoxicity": "-3.23%"}, {"compound": "O=C(O)C(F)(F)C(F)(F)C(F)(F)C(F)(F)C(F)(F)F", "activity change, negative = cytotoxicity": "-1.76%"}, {"compound": "CN1C(=O)CN=C(c2ccccc2)c2cc([N+](=O)[O-])ccc21", "activity change, negative = cytotoxicity": "-7.81%"}, {"compound": "NC(=O)CF", "activity change, negative = cytotoxicity": "-1.82%"}, {"compound": "C1CCNCC1", "activity change, negative = cytotoxicity": "-0.367% [at 81.1 µM]"}, {"compound": "O=C(N/N=C/c1ccc([N+](=O)[O-])o1)c1cc([N+](=O)[O-])cc([N+](=O)[O-])c1O", "activity change, negative = cytotoxicity": "1.43%"}, {"compound": "O=C(Cc1ccccc1)OCCc1ccccc1", "activity change, negative = cytotoxicity": "9.64%"}]}]}
